Where “and” joins values, the source holds several entries; their conditions need not be identical. Identical values can stand only once. Inconclusive results are not listed. Calls of active or inactive are those of the source. Unless noted, calls follow the shape of the dose curve; as a rule, active = well fitted curve in the direction sought with a large enough effect; inconclusive = small, poorly fitted or top-dose-only effect, or another doubt; inactive = no such curve, though single readings can be large; an effect the other way counts as inactive or inconclusive.
Assays:
[1] = Cellular Toxicity (caspase-3) HepG2 (AID 654);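 also: cells exposed to compound for 16 hours before reading; 0% = DMSO alone and 100% = caspase signal from 100 µM tamoxifen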
How it was run: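 Caspase 3/7 activation is measured as a luminescence increase (aminoluciferin substrate) after 16 h compound exposure of human hepatocarcinoma HepG2 cells. AC50 values are Hill fits, scaled between DMSO baseline and 100 uM tamoxifen stimulation.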

[2] = Cellular Toxicity (caspase-3) SK-N-SH (AID 661);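 also: 0% = DMSO basal and 100% = 10 µM staurosporine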
How it was run: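 Caspase 3/7 activation was read by luminogenic substrate cleavage after 16 hour treatment of SK-N-SH cells. Signal was scaled between DMSO and 10 uM staurosporine, and concentration-response data were fitted with the Hill equation for AC50.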

[3] = Cellular Toxicity (caspase-3) Hek293 (AID 664); conditions: HEK293 caspase-3 activation, DMSO = 0%, 100 µM tamoxifen = 100%; at 92.2 µM (top of the series);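 also: cells exposed to compound for 16 h at 37 °C before readout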
How it was run: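 Concentration-response qHTS: caspase 3/7 activation measured by luminescent aminoluciferin substrate cleavage after 16 h compound exposure of Hek 293 cells. AC50 from Hill equation, with DMSO as basal and 100 uM tamoxifen as 100%.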

[4] = Cellular Toxicity (caspase-3) N2a (AID 665);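 also: compound exposure lasted 16 h at 37 °C before readout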
How it was run: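 Caspase-3/7 activation measured as luminescence from Caspase-Glo reagent (1 h, room temperature) after 16 h compound exposure of mouse N2a cells. AC50 values from Hill-equation concentration-response, scaled between DMSO and 10 uM staurosporine.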

[5] = Cellular Toxicity (caspase-3) NIH 3T3 (AID 666);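 also: caspase signal read after 16 h compound exposure; 0% = DMSO basal and 100% = 100 µM tamoxifen stimulation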
How it was run: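 Caspase-Glo 3/7 luminescence reported caspase activation in 1000 NIH 3T3 cells/well after 16 h compound exposure at 37 C. DMSO set basal and 100 uM tamoxifen set 100% stimulation; concentration-response modeled with the Hill equation for AC50.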

[6] = Cellular Toxicity (caspase-3) Renal Proximal Tubule (AID 667);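 also: cells exposed to compound for 16 hours at 37 °C before detection; 0% = DMSO basal and 100% = 10 µM staurosporine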
How it was run: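 Caspase 3/7 activation measured by luminescent aminoluciferin release in primary rat proximal tubule cells after 16 hr compound exposure at 37 °C. AC50 from Hill-fitted concentration-response, scaled between DMSO and 10 uM staurosporine.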

[7] = MultiTox-Fluor Cytotoxicity Assay - LYMP1-003 - Dead Cells (AID 961);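 also: 0% = DMSO and 100% = tetraoctylammonium bromide; nearly all actives have a fitted effect of over 70% in size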
How it was run: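 Acute toxicity is scored as increased dead-cell protease activity in human lymphoblastoid LYMP1-003 cells after 16 h compound exposure in complete culture medium. Activity is normalized to DMSO basal and 15 uM tetraoctylammonium bromide as full response.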

[8] = Cell Viability - LYMP2-003 (AID 965);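 also: cells exposed to compounds for 24 h before reading; 0% = DMSO only and full effect = 92 µM tetraoctylammonium bromide; nearly all actives have a fitted effect of over 50% in size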
How it was run: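 CellTiter-Glo luminescence quantified ATP loss after 24 h compound treatment of LYMP2-003 lymphoblastoid cells at 37 C. Titration series were fitted with the standard Hill equation to give AC50.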

[9] = Cell Viability - LYMP2-009 (AID 968);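 also: 0% = DMSO alone and the full-kill end = tetraoctylammonium bromide at 92 µM; nearly all actives have a fitted effect of over 55% in size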
[10] = Cell Viability - LYMP2-013 (AID 970);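 also: 0% = DMSO only and full inhibition = tetraoctylammonium bromide control; nearly all actives have a fitted effect of over 55% in size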
How it was run: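 qHTS cytotoxicity: ATP-dependent luminescence (CellTiter-Glo, 30 min room temperature) read after 24 h compound exposure at 37 C of 2500 LYMP2-013 lymphoblastoid cells per well. Concentration-response fitted with Hill equation to give AC50.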

[11] = Cell Viability - LYMP2-025 (AID 976);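 also: plate controls were DMSO only for no effect and tetraoctylammonium bromide control for full effect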
How it was run: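 Cytotoxicity read as loss of intracellular ATP (luciferase luminescence) after 24 h compound treatment at 37 C. Uses LYMP2-025 lymphoblastoid cells in 1536-well format; Hill-equation modelling gives AC50; tetraoctylammonium bromide as positive control.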

[12] = Cell Viability - LYMP2-006 (AID 978); also: % is scaled to controls: 0 for no effect and ±100 for the full control effect; nearly all actives have a fitted effect of over 60% in size
How it was run: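 Potency values are Hill-fit AC50s for decreases in intracellular ATP (CellTiter-Glo luminescence). LYMP2-006 lymphoblastoid cells, 2500 per well, were exposed to compound in complete culture medium for 24 hr at 37 C.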

[13] = Cell Viability - LYMP2-007 (AID 979);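 also: cells exposed to compound for 24 h before reading; 0% = DMSO only and the negative end = 92 µM tetraoctylammonium bromide; nearly all actives have a fitted effect of over 60% in size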
How it was run: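 AC50 values come from Hill-equation fits of luminescent intracellular ATP (CellTiter-Glo, 30 min, room temperature) following 24 h compound exposure at 37 C. Cells: LYMP2-007 lymphoblastoid line, 2500 per well, in complete culture medium.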

[14] = Cell Viability - LYMP2-008 (AID 980); also: % is scaled to controls: 0 for no effect and ±100 for the full control effect; nearly all actives have a fitted effect of over 60% in size
How it was run: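 Cytotoxicity determined from ATP-dependent luciferase luminescence (CellTiter-Glo) following 24 h compound exposure of human lymphoblastoid LYMP2-008 cells at 37 C. Concentration-response data fitted to the Hill equation to give AC50.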

[15] = Cell Viability - LYMP1-002 - Assay at 24 hr (AID 993); also: % is scaled to controls: 0 for no effect and ±100 for the full control effect
How it was run: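 qHTS cytotoxicity at 24 h: CellTiter-Glo ATP luminescence in lymphoblastoid line LYMP1-002 incubated with compound at 37 °C. Concentration-response modeled with the Hill equation for AC50; tetraoctylammonium bromide served as positive control.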

[16] = qHTS Assay for Identification of Small Molecule Inducers of Hypoxia Response (AID 2120; active = well fitted curve in the direction sought with a large enough effect in the signal ratio, with a control signal flat, not every such curve was filed as active; the % refers to the signal ratio; also: 0% is about no effect)
How it was run: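 Reporter induction read as the CCF4 blue/green (460nm/530nm) emission ratio after 2.5 h dye loading at room temperature. ME-180 HRE-beta-lactamase cells received titrated compounds for 17 h at 37 degrees Celsius; AC50 values derived.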

[17] = molecular target: Peroxisome proliferator-activated receptor alpha (Homo sapiens) (UniProt Q07869); assay: qHTS assay for small molecule agonists of the peroxisome proliferator-activated receptor alpha (PPARalpha) signaling pathway (AID 651778); conditions: PathHunter PPARalpha complementation, chemiluminescence, 6 h; stronger effect = higher value; also: % of control where 0% means no effect
Peroxisome proliferator-activated receptor alpha (Homo sapiens), sequence (Q07869 whole entry, looked up): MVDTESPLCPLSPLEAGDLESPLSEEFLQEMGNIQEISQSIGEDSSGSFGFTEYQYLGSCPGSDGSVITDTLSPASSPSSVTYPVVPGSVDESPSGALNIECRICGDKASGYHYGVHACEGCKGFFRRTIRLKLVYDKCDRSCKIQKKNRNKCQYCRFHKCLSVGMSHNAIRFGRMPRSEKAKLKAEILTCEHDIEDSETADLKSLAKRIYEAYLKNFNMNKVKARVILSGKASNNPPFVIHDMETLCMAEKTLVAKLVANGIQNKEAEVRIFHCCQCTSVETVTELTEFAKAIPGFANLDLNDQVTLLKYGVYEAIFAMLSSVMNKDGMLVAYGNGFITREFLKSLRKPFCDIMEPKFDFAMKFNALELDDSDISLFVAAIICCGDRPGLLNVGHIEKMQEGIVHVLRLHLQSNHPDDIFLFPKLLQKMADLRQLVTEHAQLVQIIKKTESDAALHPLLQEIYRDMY
How it was run: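 Cells plated at 2,000/well and held overnight at 37 C, 5% CO2, then compound added by pin tool for 6 hr; after PathHunter detection reagent and 60 min at room temperature, chemiluminescence from enzyme complementation was read.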

[18] = qHTS assay for small molecule agonists of the antioxidant response element (ARE) signaling pathway measured by Nrf2-dependant transcriptional activity - cell viability counter screen (AID 720653; active = well fitted curve in the direction sought with a large enough effect in the repeat runs; an effect the other way counts as inactive or inconclusive; also: % is scaled to controls: 0 for no effect and ±100 for the full control effect); conditions: ARE-bla HepG2 viability, CellTiter-Glo ATP luminescence, 16 h; stronger effect = lower value
How it was run: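 ARE-bla HepG2 cells (2,000/well) rested 5 hrs at 37C/5% CO2, then exposed to compounds in DMSO for 16 hrs. Viability was read in the same wells as intracellular ATP by luminescence, 30 min at room temperature after reagent addition.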

[19] = qHTS assay for cell viability of HEK293 cells (AID 743288); conditions: ATP luminescence (CellTiter-Glo), 18 h, stronger effect = lower value; also: % is scaled to controls: 0 for no effect and ±100 for the full control effect; nearly all actives have a fitted effect of over 50% in size
How it was run: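 Readout is luciferase-coupled ATP content (CellTiter-Glo luminescence, 30 min room temperature) as a measure of metabolically competent cells. Parental HEK293 cells were plated 5 h or more before compound addition, then treated 18 h at 37 C.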

[20] = qHTS assay for cell viability of the p53RE-bla HCT-116 cell line (AID 743292); also: % is scaled to controls: 0 for no effect and ±100 for the full control effect; nearly all actives have a fitted effect of over 55% in size
How it was run: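 After plating at 4,000 cells per well and a 5 h rest at 37 C, HCT-116 cells carrying p53RE-bla received test chemicals in DMSO. Sixteen hours later at 37 C, CellTiter-Glo was added and luminescence recorded following 30 min at room temperature.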

Nc1ccc(Cc2ccc(N)cc2)cc1
inactive: outcome [1] | Potency [2] | caspase-3 activation [3] 0.697% | outcome [4] | Potency [5] | outcome [6] | Potency [7] | Potency [8] | Potency [9] | Potency [10] | Potency [11] | Potency [12] | Potency [13] | Potency [14] | Potency [15] | Potency [16] | max response [17] -4.91% and -1.61% | max response [18] -0.954% and 9.87% | max response [19] 9.53% and -1.85% | Potency [20]

CCCCC(=O)Cl
inactive: outcome [1] | Potency [2] | caspase-3 activation [3] -0.249% | outcome [4] | Potency [5] | outcome [6] | Potency [7] | Potency [8] | Potency [9] | Potency [10] | Potency [11] | Potency [12] | Potency [13] | Potency [14] | Potency [15] | Potency [16] | max response [17] -8.92% | max response [18] 2.67% | max response [19] 5.94% | Potency [20]

Nc1cc(Cl)cc(C(=O)O)c1Cl
inactive: outcome [1] | Potency [2] | caspase-3 activation [3] -1.19% | outcome [4] | Potency [5] | outcome [6] | Potency [7] | Potency [8] | Potency [9] | Potency [10] | Potency [11] | Potency [12] | Potency [13] | Potency [14] | Potency [15] | Potency [16] | max response [17] 9.46% and -1.59% | max response [18] -8.07% and -24.7% | max response [19] 10.5% and -2.29% | Potency [20]

CCCCOC(C)=O
inactive: outcome [1] | Potency [2] | caspase-3 activation [3] -0.0829% | outcome [4] | Potency [5] | outcome [6] | Potency [7] | Potency [8] | Potency [9] | Potency [10] | Potency [11] | Potency [12] | Potency [13] | Potency [14] | Potency [15] | Potency [16] | max response [17] -4.39% | max response [18] 10.3% | max response [19] -4.32% | Potency [20]

Nc1cc(Cl)cc(Cl)c1
inactive: outcome [1] | Potency [2] | caspase-3 activation [3] 1.09% | outcome [4] | Potency [5] | outcome [6] | Potency [7] | Potency [8] | Potency [9] | Potency [10] | Potency [11] | Potency [12] | Potency [13] | Potency [14] | Potency [15] | Potency [16] | max response [17] 0.393% | max response [18] -13% | max response [19] 5.59% | Potency [20]

CC(=O)NNc1ccccc1
inactive: outcome [1] | Potency [2] | caspase-3 activation [3] -1.37% | outcome [4] | Potency [5] | outcome [6] | Potency [7] | Potency [8] | Potency [9] | Potency [10] | Potency [11] | Potency [12] | Potency [13] | Potency [14] | Potency [15] | Potency [16] | max response [17] -1.86% | max response [18] 1.56% | max response [19] 2.18% | Potency [20]

CCN(CC)CCO
inactive: outcome [1] | Potency [2] | caspase-3 activation [3] 4.32% | outcome [4] | Potency [5] | outcome [6] | Potency [7] | Potency [8] | Potency [9] | Potency [10] | Potency [11] | Potency [12] | Potency [13] | Potency [14] | Potency [15] | Potency [16] | max response [17] -3.44% | max response [18] -6.79% | max response [19] -8.96% | Potency [20]

O=[N+]([O-])c1ccc2c3c(cccc13)CC2
inactive: outcome [1] | Potency [2] | caspase-3 activation [3] 1.65% | outcome [4] | Potency [5] | outcome [6] | Potency [7] | Potency [8] | Potency [9] | Potency [10] | Potency [11] | Potency [12] | Potency [13] | Potency [14] | Potency [15] | Potency [16] | max response [17] -11.3% and -0.119% | max response [18] 3.04% and 5.87% | max response [19] -14% and -2.65% | Potency [20]

OCCOCCO
inactive: outcome [1] | Potency [2] | caspase-3 activation [3] 3.16% | outcome [4] | Potency [5] | outcome [6] | Potency [7] | Potency [8] | Potency [9] | Potency [10] | Potency [11] | Potency [12] | Potency [13] | Potency [14] | Potency [15] | Potency [16] | max response [17] -3.41% | max response [18] -0.406% | max response [19] 1.68% | Potency [20]

CCSC(=O)N1CCCCCC1
inactive: outcome [1] | Potency [2] | caspase-3 activation [3] 2.55% | outcome [4] | Potency [5] | outcome [6] | Potency [7] | Potency [8] | Potency [9] | Potency [10] | Potency [11] | Potency [12] | Potency [13] | Potency [14] | Potency [15] | Potency [16] | max response [17] 3.66% and -1.17% | max response [18] -5.76% and -1.37% | max response [19] 2.92% and -12.6% | Potency [20]

Reference: PubChem BioAssay (NCATS)
